High-throughput results as filed in PubChem BioAssay.
Compounds with a hit are over-represented: about 1.6% of the library has one in this group of screens.
KCNQ2 inh: blocks the rat KCNQ2 potassium channel; O88943; CHO-K1 KCNQ2, FluxOR thallium flux, 20 min; active compounds read low; B-score at 10 µM; 310,000 compounds, 1.1% hits;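 active means fluorescence ratio B-score at most minus 3 library SDs, with starting brightness B-score within 2 library SDs, cut at about -5.5 in these data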
KCNQ2 pot: enhances the rat KCNQ2 potassium channel. 310,000 compounds, 0.54% hits. CHO-K1 KCNQ2, FluxOR thallium flux fluorescence; active compounds read high. B-score at 10 µM;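 active means fluorescence ratio B-score at least 3 SD of library B-scores, with initial fluorescence B-score within 3 of them, cut at about 5.3 in these data; same plate scores as AID 2156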;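 further: B-score of peak minus minimum over baseline fluorescence ratio after K+ and Tl+ stimulus; positive B-score means potentiation of KCNQ2 with more thallium influx and brighter signal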
KCNQ2 block conf: rat KCNQ2 channel inhibition, confirmatory screen; AID 493025; KCNQ2-expressing cells, thallium flux; active compounds read low; shares compounds with KCNQ2 inh; 1,000 compounds, 57% hits; activity change, negative = inhibition, % at 10 µM
KCNQ1 spec: KCNQ2 inhibitor that also affects human KCNQ1 channel; activity change, negative = inhibition, % at 10 µM; 1,000 compounds, 15% hits; KCNQ1-expressing cells, FluxOR thallium flux fluorescence; active compounds read low; shares compounds with KCNQ2 inh;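 active means activity change at least 3 SD of negative controls below their mean in both duplicate wells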;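 further: CHO cells stably transfected with KCNQ1 and depolarized by potassium stimulus; peak minus minimum fluorescence over baseline after thallium addition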
Target sequence (P51787 whole entry, looked up): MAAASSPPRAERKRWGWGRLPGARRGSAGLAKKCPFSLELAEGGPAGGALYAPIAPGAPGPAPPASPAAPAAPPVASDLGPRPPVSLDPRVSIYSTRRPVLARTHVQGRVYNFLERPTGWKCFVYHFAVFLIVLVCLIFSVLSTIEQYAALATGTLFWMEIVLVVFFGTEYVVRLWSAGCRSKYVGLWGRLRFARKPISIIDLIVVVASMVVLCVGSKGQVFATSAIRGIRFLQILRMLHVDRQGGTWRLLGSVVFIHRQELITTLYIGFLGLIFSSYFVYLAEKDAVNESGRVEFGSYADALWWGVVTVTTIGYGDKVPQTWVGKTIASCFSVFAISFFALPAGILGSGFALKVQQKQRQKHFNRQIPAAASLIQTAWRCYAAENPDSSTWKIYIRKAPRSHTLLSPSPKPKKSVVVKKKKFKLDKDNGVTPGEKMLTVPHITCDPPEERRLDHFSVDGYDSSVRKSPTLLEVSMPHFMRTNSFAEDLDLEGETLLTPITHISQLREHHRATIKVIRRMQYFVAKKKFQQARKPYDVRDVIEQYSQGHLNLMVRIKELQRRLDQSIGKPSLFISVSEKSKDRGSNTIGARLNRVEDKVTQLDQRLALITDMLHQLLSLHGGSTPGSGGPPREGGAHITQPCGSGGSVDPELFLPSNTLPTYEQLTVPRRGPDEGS
CHO Tl ctr: KCNQ2 inhibitor counter-screen hit in parental CHO cells; shares compounds with KCNQ2 inh; thallium flux counter-screen; active compounds read low; activity change, % at 10 µM; 1,000 compounds, 14% hits
KCNQ2 patch conf: rat KCNQ2 inhibition confirmed by electrophysiology; shares compounds with KCNQ2 inh; KCNQ2-expressing cells, automated patch clamp current; calls only at 10 µM; 550 compounds, 49% hits; AID 588531
Numbers stand for hits; . = inactive; / = not tested or not shown; + = active, no number. Unless noted, how the calls were made is not given here.

SMILES | KCNQ2 inh | KCNQ2 pot | KCNQ2 block conf | KCNQ1 spec | CHO Tl ctr | others
Cc1occc1C(=O)NNC(=O)COc1ccc(Br)cc1Br | . | / | / | / | /
Cc1cc(CN2CCOCC2)c(O)c(C2(C)CCCCC2)c1 | -7.2 | . | -19% | . | . | KCNQ2 patch conf=.
O=C(c1ccco1)N(CCC(c1ccccc1)c1ccco1)Cc1ccc(F)cc1 (configuration not stated) | -7.8 | . | -46% | -46% | -42% | KCNQ2 patch conf=+
CCOC(=O)C1CCN(C(=O)c2cccc(Cl)c2)CC1 | . | . | / | / | /
O=C(NN=C1CCCCCCC1)c1ccc2ccccc2n1 | . | / | / | / | /
CCN(CC)CCC(=O)c1ccc(F)cc1 | -9 | . | -36% | . | . | KCNQ2 patch conf=.
C=CCNC(=O)c1c2c(nc3ccccc13)-c1ccccc1CC2 | -7.6 | . | . | . | .
Cc1cc(C(=O)CCC(=O)N2CCN(S(=O)(=O)c3cccs3)CC2)c(C)s1 | . | . | / | / | /
CCN(c1ccccc1)c1nc(C#N)nc(N(CC)c2ccccc2)n1 | -6.7 | . | -30% | . | . | KCNQ2 patch conf=.
O=S(=O)(Nc1nc2c(s1)CCCC2)c1ccc2ccccc2c1 | . | . | / | / | /
Cc1ccc(O)c(NC(=O)CCC2CCCCC2)c1 | . | . | / | / | /
COc1cc(NC(=O)COC(=O)c2cnccn2)c(C)cc1[N+](=O)[O-] | . | / | / | / | /
CCCCCCOC1(c2ccccc2)OC(=O)c2ccccc21 (configuration not stated) | . | / | / | / | /
COc1ccccc1C(=O)NCCc1nc2ccccc2[nH]1 | . | / | / | / | /
COc1ccc(C(=O)N(Cc2ccco2)Cc2cccs2)c(O)c1 | . | / | / | / | /
c1ccc(CCNc2nc(-c3ccccn3)nc3ccccc23)cc1 | -8.6 | . | -29% | . | . | KCNQ2 patch conf=.
C/C=N/NC(=O)CCNC(=O)c1ccccc1 | . | . | / | / | /
COc1ccc(CCC(C)NCc2ccc(C(F)(F)F)cc2)cc1 (configuration not stated) | . | . | / | / | /
Cc1cccc(N2CCN(C(=O)C34CC5CC(CC(C5)C3)C4)CC2)c1C | -7.3 | . | -20% | . | . | KCNQ2 patch conf=.
CN(C)C(=O)COC(=O)[C@H](Cc1ccccc1)NC(=O)c1ccco1 | . | / | / | / | /
CC1CCN(C(=O)COc2ncnc3ccccc23)CC1 | . | . | / | / | /
Cc1ccc(CNC(=O)CS(=O)(=O)Cc2nc(-c3ccc(C)cc3)oc2C)cc1 | . | / | / | / | /
CCCCCC(=O)Nc1cc(S(=O)(=O)N2CCOCC2)ccc1Oc1ccc(OCC)cc1 | . | / | / | / | /
Cc1cc(C(C)(C)C)ccc1OCCN(C)C | . | / | / | / | /
COc1ccc(C(=O)NNc2ccccc2)cc1 | . | / | / | / | /
SMILES | KCNQ2 inh | KCNQ2 pot | KCNQ2 block conf | KCNQ1 spec | CHO Tl ctr | others
Cc1ccc(NC(=O)c2sc(Cl)nc2-c2ccccc2)cc1 | . | / | / | / | /
COc1ccc(CCN(C)Cc2nc(-c3cnccn3)no2)cc1OC | . | . | / | / | /
COc1cccc(OCc2ccc(C(=O)NCC3CCCO3)cc2)c1 (configuration not stated) | . | / | / | / | /
Cn1cnnc1SCCC(=O)Nc1ccccc1 | -8.3 | . | . | . | .
CC1(C)Cc2c(C#N)c(NC3CCCCC3)nc(-c3ccco3)c2CO1 | -13 | . | . | . | .
O=C(NNC(=S)Nc1ccccc1C(F)(F)F)c1ccc(Br)o1 | . | . | / | / | /
CCOC(=O)C1CCCN(c2c(C(=O)c3ccccc3)cnc3ccccc23)C1 (configuration not stated) | . | / | / | / | /
O=C(NCCCN1CCCC1=O)c1cc(-c2ccc3c(c2)OCO3)nc2ccccc12 | . | / | / | / | /
Cc1cc(Oc2cnn(C(C)(C)C)c(=O)c2Cl)cc(C(C)C)c1 | -10.7 | . | -34.0% | -30.0% | -32.0% | KCNQ2 patch conf=.
Brc1ccc(CNCc2cccs2)cc1 | . | / | / | / | /
Cc1ccc(NC(=O)c2ccccc2N(C)S(=O)(=O)c2ccccc2)c(C)c1 | -8.42 | . | -34.0% | . | . | KCNQ2 patch conf=+
COc1ccc(C)cc1NS(=O)(=O)c1ccc(NS(=O)(=O)c2ccc(NC(C)=O)cc2)cc1 | . | . | / | / | /
CCOCCCn1c(SC(C(=O)Nc2cc(C)ccc2C)c2ccccc2)nnc1-c1ccc(Cl)cc1 (configuration not stated) | -9.58 | . | -23.5% | . | . | KCNQ2 patch conf=+
Cc1oc2ccc(NS(=O)(=O)c3ccc(C(C)(C)C)cc3)cc2c1C(=O)Nc1ccccc1 | -6 | . | / | / | /
Cc1cccc(NC(=S)NC(C)C(c2ccccc2)N2CCN(C)CC2)c1C (configuration not stated) | . | . | / | / | /
CC(c1ccccc1)N(CCC(c1ccccc1)C1CCOC(C)(C)C1)C(=O)c1ccco1 (configuration not stated) | . | / | / | / | /
CCOC(=O)C1CCCN(C(=O)c2cc(CN3C(=O)c4ccccc4C3=O)ccc2OC)C1 (configuration not stated) | . | . | / | / | /
C=CCc1ccccc1OCC(O)CN1C(=O)c2ccccc2C1=O (configuration not stated) | -12.1 | . | . | . | .
Cc1ccccc1-n1nnnc1SC(C)C(=O)NC1CCCc2ccccc21 (configuration not stated) | -8.81 | . | -37.0% | -37.5% | -31.0% | KCNQ2 patch conf=+
Fc1ccc(Cn2cccc2C2=NC(c3ccccc3)CO2)cc1 (configuration not stated) | . | / | / | / | /
CCCCOC(=O)Nc1cccc(C(C)=O)c1 | . | / | / | / | /
COc1cc(C(=O)NCC2(c3ccccc3)CCCC2)cc(OC)c1OC | . | / | / | / | /
CCn1c(SCC(=O)Nc2ccccc2C)nc2nc3c(cc2c1=O)COC(C)(C)C3 | . | / | / | / | /
O=C(OCc1ccccc1)/C(=C/c1cccc(Br)c1)NC(=O)c1ccco1 | -9.56 | . | -25.0% | . | . | KCNQ2 patch conf=+
COc1ccccc1CNCc1cc(OC)c(OC)cc1OC | . | . | / | / | /
SMILES | KCNQ2 inh | KCNQ2 pot | KCNQ2 block conf | KCNQ1 spec | CHO Tl ctr | others
O=C(NC1CC2CCCC(C1)N2C(=O)Nc1ccc(F)cc1)c1ccccc1 (configuration not stated) | . | / | / | / | /
Cc1c(NC(=O)/C=C/c2ccc(S(=O)(=O)N3CCOCC3)cc2)c(=O)n(-c2ccccc2)n1C | . | . | / | / | /
Cc1cc(=O)oc2c(C)c(OCC(=O)NCCCN3CCOCC3)ccc12 | . | / | / | / | /
Cc1ccc(C)c(NC(=O)CN(C)C(=O)c2cc([N+](=O)[O-])ccc2N2CCOCC2)c1 | . | . | / | / | /
COc1ccccc1CNC(=O)COC(=O)C1CCN(c2ccc(C(F)(F)F)cn2)CC1 | -6.8 | . | . | . | .
CCS(=O)(=O)N1Cc2ccccc2CC1C(=O)NC(C)C12CC3CC(CC(C3)C1)C2 (configuration not stated) | . | / | / | / | /
CCN1C(=O)/C(=C/N(C(C)=O)c2ccccc2)N(c2ccccc2)C1=S | -9.6 | . | . | . | .
CCOc1ccc(C(=O)Nc2cccc(-c3nc4cccnc4o3)c2)cc1Cl | -10 | . | . | . | .
O=C(NC(NCC1CCCO1)C(Cl)(Cl)Cl)c1cccc2ccccc12 (configuration not stated) | -8.6 | . | . | . | .
Cc1ccc(CNC(=O)CNC(=O)[C@@H]2Cc3ccccc3CN2C(=O)OC(C)(C)C)cc1 | . | . | / | / | /
C=CCSc1nc2c(c(C3CC=CCC3)c1C#N)CCC2 (configuration not stated) | -12 | . | -32% | -31% | -22% | KCNQ2 patch conf=.
CCOc1ccc(-n2c(=O)c3sccc3n(CC(=O)NCC3CCCO3)c2=O)cc1 (configuration not stated) | . | / | / | / | /
